Bst PK mod: pyruvate kinase (B. stearothermophilus) modulation. purified pyruvate kinase, luminescence ATP production; ribose 5-phosphate activator present at AC10. Potency, µM. 51,000 compounds, 1.2% hits; in the data active means potency below about 11 µM; inconclusive means mostly about 12 µM to 25 µM;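 the screen sought inhibitors and activators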;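 further: scaled between full activation by ribose 5 phosphate and full inhibition by luteolin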
FLuc inh: inhibitors of firefly luciferase. P08659. purified firefly luciferase, luminescence, 8 min. 72,000 compounds, 2.2% hits. AID 411. Potency, µM (series often up to 57.1 µM), without a hit: at the top dose activity change, negative = inhibition, actives largely listed as inhibitors; further: nearly all actives have a fitted effect of over 40% in size
Target sequence (P08659 whole entry, looked up): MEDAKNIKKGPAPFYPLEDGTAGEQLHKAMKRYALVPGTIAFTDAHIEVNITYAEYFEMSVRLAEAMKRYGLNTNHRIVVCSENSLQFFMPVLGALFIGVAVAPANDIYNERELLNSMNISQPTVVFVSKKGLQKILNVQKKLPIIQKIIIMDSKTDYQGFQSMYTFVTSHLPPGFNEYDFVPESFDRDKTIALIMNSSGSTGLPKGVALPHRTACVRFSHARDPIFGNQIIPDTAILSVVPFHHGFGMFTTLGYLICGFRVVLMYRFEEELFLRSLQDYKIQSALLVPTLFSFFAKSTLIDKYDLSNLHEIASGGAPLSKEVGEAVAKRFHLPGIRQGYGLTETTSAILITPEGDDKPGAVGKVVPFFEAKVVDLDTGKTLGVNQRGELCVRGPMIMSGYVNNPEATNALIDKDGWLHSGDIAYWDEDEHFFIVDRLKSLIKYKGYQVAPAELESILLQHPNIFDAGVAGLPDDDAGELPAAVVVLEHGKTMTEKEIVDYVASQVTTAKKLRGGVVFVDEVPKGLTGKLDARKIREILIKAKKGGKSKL
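Firefly luciferase (PKLight detection mix) with 10 uM ATP in pH 7.2 imidazole buffer (KCl, MgCl2, Tween 20, BSA). Compounds tested across a concentration series (qHTS). Luminescence read after 8 min at ambient temperature.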
HSD17B inh: blocks hydroxysteroid 17-beta dehydrogenase activity | Q99714 | recombinant HSD17B10, NADH fluorescence kinetic | Potency, µM (highest dose often 57.1 µM), without a hit: at the highest dose activity change, negative = inhibition, hits mostly inhibitors | 75,000 compounds, 7.6% hits;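 further: the protocol describes HADH2 (HSD17B10) and not the HSD17B4 of the title; nearly all actives have a fitted effect of over 70% in size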
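His-tagged E. coli-expressed HADH2 at 20 nM in 100 mM Tris-HCl pH 9.0 with 0.01 % Tween-20, preincubated 15 min with compound at room temperature. Reaction with 1 mM NAD+ and 90 uM beta-hydroxybutyryl coenzyme A; NADH fluorescence (360/450 nm) read kinetically over 4 min, last minus first point.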
ERK AVP block: inhibitors of vasopressin-stimulated ERK signaling pathway; HEK293-V1b, vasopressin-stimulated pERK AlphaScreen; Potency, µM (top dose mostly 57.5 µM), inactives show at the top dose activity, negative = inhibition, most hits filed as inhibitors; 72,000 compounds, 0.99% hits; further: nearly all actives have a fitted effect of over 55% in size
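HEK293 cells stably expressing V1b receptor, preincubated 30 min at 37 °C with compound, then stimulated 5 min with 25 nM vasopressin. Phospho-ERK by AlphaScreen SureFire after 5 h RT; normalized to DMSO and vasopressin; AC50 by Hill fit.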
ALOX15 inhib: inhibitors of human 15-lipoxygenase (ALOX15); P16050; purified 15hLO-1, xylenol orange hydroperoxide absorbance; Potency, µM (titrated, usually from 57.1 µM), inactives show top-dose activity change, negative = inhibition, hits mostly inhibitors; 74,000 compounds, 1.4% hits; AID 887; further: nearly all actives have a fitted effect of over 55% in size
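40 nM 15hLO-1 + cpd, 15 min RT; start w/ 50 uM AA (final), 6 min RT; stop/detect w/ 200 uM XO + 300 uM Fe(II) in 50 mM H2SO4, 30 min; A573/A405. Buffer 25 mM Hepes pH 7.5, 0.01% Triton X-100. No-enzyme wells as negative control.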
HADH2 inh: HADH2 (human) dehydrogenase inhibition | recombinant HADH2, NADH fluorescence, beta-hydroxybutyryl-CoA | Potency, µM (highest dose often 57.1 µM), without a hit: top-dose activity change, negative = inhibition, most hits filed as inhibitors | 73,000 compounds, 3.4% hits | AID 886; further: nearly all actives have a fitted effect of over 60% in size
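His-tagged recombinant enzyme from E. coli, 20 nM, preincubated 15 min RT with compound; reaction started with 1 mM NAD+ and 90 uM beta-hydroxybutyryl-CoA in 100 mM Tris-HCl pH 9.0. NADH fluorescence (ex 360/em 450) read over 4 min; last-minus-first difference.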
An asterisk follows results filed as active; i = inactive; u = inconclusive; x = no result given; [ ] = another dose, or the depositor's remark. Shown are actives, neighbours in structure and some others; about 11% of the full set was active somewhere. Unless noted, the call rests on the fitted dose curve; in most records, active means well fitted curve in the direction sought with a large enough effect; inconclusive means small, poorly fitted or top-dose-only effect, or another doubt; inactive means no such curve, though single readings can be large; an effect the other way counts as inactive or inconclusive. Unless noted, on the % scale 0 is the no-effect control and ±100 the full control effect; potency means the concentration at half of the fitted maximal effect.

SMILES | Bst PK mod | FLuc inh | HSD17B inh | ERK AVP block | ALOX15 inhib | HADH2 inh
COc1ccc2c(Cl)c(-c3nnc(SCC(N)=O)n3C)sc2c1 | x | -7.0% | 31.6µM* | x | u | -16.6%
COc1ncc2nc(-c3ccc(F)cc3)c(=O)n(CCC#N)c2n1 | x | 0.3%[11.4 µM] | 25.1µM* | 1.1% | 5.2% | u
CCOC(=O)Cc1c(C)nc2c(-c3cccc(Br)c3)c[nH]n2c1=O | x | -2.2% | 31.6µM* | u | 33.5% | 25.1µM*
CCn1cc(C(=O)O)c(=O)c2cc(F)c(N3CCN(C(=O)Nc4ccccc4)CC3)cc21 | >57 | 0.7% | 25.1µM* | -5.9% | -12.3% | 25.1µM*
C[N+](C)(C)CC(=O)N/N=C\c1c(O)ccc2ccccc12 | x | 3.4%[11.4 µM] | 5.1%[11.4 µM] | 12.3%[11.5 µM] | 30.2%[11.4 µM] | 1.8%[11.4 µM]
O=S(=O)(Nc1ccc2c(c1)OCCO2)c1cccs1 | 4.21* | -25.0% | 2.3% | u | -8.3% | -5.7%
CCOc1cc(-c2nc(-c3ccccc3OC)no2)cc(OCC)c1OCC | >57 | 0.5% | 31.6µM* | -2.1% | -6.3% | u
CCNc1ncc2nc(-c3cccs3)c(=O)n(-c3ccccc3)c2n1 | x | 0.2%[11.4 µM] | u | -18.6% | -6.4% | 66.9%
COC(c1ccccc1Br)C(C)/C=C/CCO (stereo not given) | x | x | -0.6%[11.4 µM] | 16.1%[11.5 µM] | 1.58µM* | -13.1%[11.4 µM]
Cc1occc1C(=O)Nc1sc2c(c1C(N)=O)CCCCC2 | i | 12.6µM* | u | -10.1% | u | u
CCOC(=O)c1cnn2c(N)c(C#N)nnc12 | >57 | 0.4% | -2.0% | 14.4% | -8.9% | -0.5%
O=C(CCN1CCCCC1)c1csc2ccccc12 | x | 3.9%[11.4 µM] | -11.3%[11.4 µM] | -12.4%[11.5 µM] | -1.5%[11.4 µM] | u
O=C(C1CCN(S(=O)(=O)c2cccc3cccnc23)CC1)N1CCc2ccccc21 | 9.69* | 3.9% | 2.8% | 3.7% | -4.2% | 1.1%
CCN(CC)CCCC(C)NC(=O)c1ccc(-n2c(=O)c(=O)[nH]c3ccccc32)cc1 (stereo not given) | x | x | 2.0% | x | 2.1% | -2.7%
COC(=O)c1ccc(NC(=O)Nc2ccc(F)cc2)cc1 | i | 20µM* | 6.4% | u | 4.3% | 16.8%
COCCNC(=O)CSc1nc2ccccc2c(=O)n1CC1CCCO1 (stereo not given) | >57 | 2.2% | 22.1% | 6.8% | -1.9% | -12.9%
CC1CCc2c(sc(N)c2C(N)=O)C1 (stereo not given) | x | -0.3% | -7.6% | -19.1% | u | 15.8µM*
Fc1ccc(-c2nnc(NC3=NCCCCC3)o2)cc1 | 4.51* | 2.51µM* | 7.6% | -16.1% | -3.1% | -0.9%
CCN1C(=O)[C@H]2[C@H]3[C@H](O)[C@H](O)C/C(=N/OCC[C@H]4C=C[C@H](OC(C)=O)[C@@H](COC(C)=O)O4)[C@@H]3CC[C@@H]2C1=O | x | 0.9%[11.4 µM] | 1.5%[11.4 µM] | 3.7%[11.5 µM] | 4.7%[11.4 µM] | -0.3%[11.4 µM]
O=C(c1csnn1)N1CCC2(CC1)CCN(c1ncccn1)CC2 | x | 1.0%[11.4 µM] | -7.2% | 11.6% | 5.9% | -9.2%
COc1ccccc1-c1cc(=O)c2cc(O)ccc2o1 | x | -6.9%[11.4 µM] | 4.2% | -15.9% | -0.5%[25.6 µM] | -2.0%
CCCCCCCC/C=C\CCCCCCCC(=O)N[C@@H](CO)Cc1ccc(O)cc1 | x | -4.4% | -0.2% | 2.9% | -13.3%[25.6 µM] | 9.7%
CCOC(=O)N/N=C1/C[C@@H](O)[C@@H](O)[C@@H]2[C@@H]3C(=O)N([C@@H](C)c4ccccc4)C(=O)[C@H]3CC[C@H]12 | x | -0.2%[11.4 µM] | 0.5%[11.4 µM] | -8.1%[11.5 µM] | 1.6%[11.4 µM] | 7.9%[11.4 µM]
COc1cccc(OC)c1-c1nn2c(-c3ccccc3Cl)nnc2s1 | 7.26* | -1.0%[25.5 µM] | x | x | x | x
CCN1C(=O)c2n[nH]c(C(=O)OC)c2C1=O | >57 | 0.9% | 31.6µM* | 4.4% | 17.8% | 3.1%
CC(C)C=O | x | x | 1.4% | 20.6% | -1.7% | -3.0%
COc1cc2c3cc1Oc1cc(ccc1O)C[C@@H]1c4c(cc(OC)c(O)c4Oc4ccc(cc4)C[C@H]3[N+](C)(C)CC2)CC[N+]1(C)C | x | 3.5%[11.4 µM] | 2.2%[11.4 µM] | -5.9%[11.5 µM] | 1.4%[11.4 µM] | 1.1%[11.4 µM]
CCOC(=O)C1CCCN(C(=O)c2ccc3c(c2)OCO3)C1 (stereo not given) | >57 | -0.4% | -11.8% | -8.5% | 15.8% | -8.2%

Bioassay records (PubChem)
